HTR5A inv ag: HTR5A inverse agonists in luminescence cell assay, primary screen, counter-screen for OPRM1-OPRD1 heterodimer inverse agonist project, full-deck HTS | hit rate 0.083% among 340,000 | 5-hydroxytryptamine receptor 5A (Homo sapiens), P47898 | HTR5A cell line, inverse agonism | inhibition, % at 9.3 µM; in the data active means inhibition mostly above about 23%, no sharp cut-off; inactive means mostly below about 18%;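 further: 0% = cells with DMSO and 100% = no-cell wells with DMSO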
OPRM1-OPRD1 inv: inverse agonists of MOR-DOR heterodimerization, primary screen, cell-based, luminescence; Mu-type opioid receptor (Homo sapiens) + Delta-type opioid receptor (Homo sapiens), …; cell-based MOR-DOR heterodimer luminescence, inverse agonism; inhibition, % at 9.3 µM; hit rate 0.21% among 340,000; AID 504357, 2011; in the data active means inhibition above about 22%, passing the limit was not always enough;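 further: 0% = cells with DMSO and 100% = wells without cells with DMSO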
Target sequence (P35372 whole entry, looked up): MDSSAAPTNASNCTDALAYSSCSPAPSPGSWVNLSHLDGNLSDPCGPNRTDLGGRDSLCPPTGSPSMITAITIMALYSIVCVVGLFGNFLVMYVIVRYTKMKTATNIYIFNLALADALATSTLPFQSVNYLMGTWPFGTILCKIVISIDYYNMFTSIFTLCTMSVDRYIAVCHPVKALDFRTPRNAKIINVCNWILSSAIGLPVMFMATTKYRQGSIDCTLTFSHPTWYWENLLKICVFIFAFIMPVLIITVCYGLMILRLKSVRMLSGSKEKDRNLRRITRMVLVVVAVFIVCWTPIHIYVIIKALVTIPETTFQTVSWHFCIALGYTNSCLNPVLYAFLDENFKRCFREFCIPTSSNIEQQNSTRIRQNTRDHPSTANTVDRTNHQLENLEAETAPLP
Target sequence (P41143 whole entry, looked up): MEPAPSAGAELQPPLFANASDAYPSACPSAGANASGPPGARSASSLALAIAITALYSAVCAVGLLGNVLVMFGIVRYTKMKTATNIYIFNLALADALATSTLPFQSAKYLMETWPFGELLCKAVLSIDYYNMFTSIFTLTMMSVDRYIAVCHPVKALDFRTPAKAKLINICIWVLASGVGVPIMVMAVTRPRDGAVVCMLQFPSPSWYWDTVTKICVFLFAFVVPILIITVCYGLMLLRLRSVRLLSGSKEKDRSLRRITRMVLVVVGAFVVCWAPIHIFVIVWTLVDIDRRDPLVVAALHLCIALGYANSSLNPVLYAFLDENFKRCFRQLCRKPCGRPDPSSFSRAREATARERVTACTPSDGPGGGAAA
OPRM1-OPRD1 ag: agonists of OPRM1-OPRD1 heterodimerization, primary screen, cell-based, luminescence; Mu-type opioid receptor (Homo sapiens) + Delta-type opioid receptor (Homo sapiens), …; activation, % at 9.3 µM; hit rate 0.3% among 340,000; cells; in the data active means activation above about 18%;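 further: 0% = vehicle-treated cells and 100% = reference agonist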
bovine MsrA act: bovine MsrA enzyme activators, primary screen, biochemical, absorbance, HTS; Methionine sulfoxide reductase A (Bos taurus); purified bovine MsrA, absorbance read-out; hit rate 0.3% among 360,000; activation, % at 10.6 µM; AID 602163, 2012; in the data active means activation above about 7.5%;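 further: 0% = vehicle and 100% = reference activator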
HTR5A ag: HTR5A agonists in luminescence cell assay, primary screen, counter-screen for OPRM1-OPRD1 heterodimer agonist project, full-deck HTS; activation, % at 9.3 µM; hit rate 0.61% among 340,000; cell-based; in the data active means activation mostly above about 9.5%, no sharp cut-off; inactive means mostly below about 7.6%;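 further: 0% = cells with vehicle only and 100% = reference agonist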
MsrA inhibitor: bovine MsrA enzyme inhibitors, primary screen, biochemical, absorbance, HTS. purified bovine MsrA, absorbance read-out. inhibition, % at 15.5 µM. hit rate 0.75% among 360,000. AID 651718, 2012; in the data active means inhibition above about 4.5%;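 further: 0% = vehicle wells with enzyme and 100% = reference inhibitor wells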
MsrA activ conf: bovine MsrA activators, retest, confirmation, biochemical, absorbance, HTS. activation, % at 10.6 µM. shares compounds with bovine MsrA act. purified bovine MsrA, absorbance read-out. hit rate 12% among 1,000. AID 602270, 2012; in the data active means activation above about 4%;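 further: enzyme coupled to thioredoxin and thioredoxin reductase with NADPH; 0% = vehicle wells and 100% = reference activator wells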
* = called active by the depositor; x = no result given. This is a sample that favours compounds with a hit; in the whole collection about 1.9% have one here.

SMILES | HTR5A inv ag | OPRM1-OPRD1 inv | OPRM1-OPRD1 ag | bovine MsrA act | HTR5A ag | MsrA inhibitor | MsrA activ conf
O=C(CC1CCCC1)N[C@@H](Cc1cccnc1)C(=O)N1CCC[C@H]1C(=O)NC1CCCC1 | x | x | x | x | x | 0 | x
COc1ccc(Cc2c(-c3ccc(OC)c(OC)c3)nc3ccc(C)cn23)c(C)c1 | x | x | x | 13* | x | 1 | -1
CCCN1CCCCC(NC(=O)c2cccs2)C1=O (stereo not given) | x | x | x | x | x | 0 | x
Cc1cccc(C)c1NC(=O)C1c2ccccc2OCC(=O)N1CCc1c[nH]c2ccccc12 (stereo not given) | x | x | x | -3 | x | 0 | x
CCN(CC(=O)NCc1ccc(Cl)cc1)C(=O)c1ccc(C#N)cc1 | -13 | 8 | -2 | 16* | 3 | -1 | -1
CCCC(=O)Nc1cc(C)c(NC(=O)Cc2ccccc2)cn1 | x | x | x | x | x | 2 | x
Cc1c(OCC(=O)C(C)(C)C)ccc2c(-c3ccccc3)cc(=O)oc12 | -11 | -4 | 1 | -4 | 3 | 0 | x
O=C(O)c1ccccc1C(=O)Nc1n[nH]c(=S)s1 | -17 | 3 | -1 | 8.7* | -5 | 1 | 2
CC(=O)Nc1ccc2sn(-c3ccccc3)c(=O)c2c1 | x | x | x | 9.8* | x | 1 | 5.7*
C[C@H](O)[C@@H]1C(=O)N2CCc3c([nH]c4ccccc34)[C@@H]2C[C@@H]1N(C)Cc1ccc(Cl)cc1 | x | x | x | 7.8* | x | 0 | -1
O=C1/C(=C/c2ccc(O)cc2)SC(=S)N1CC1CCCO1 (stereo not given) | 15 | -15 | 3 | 11* | -7 | 2 | -1
CCN(CC)c1cc(C)c(C#N)c2nc3ccccc3n12 | 1 | 3 | -1 | -2 | 0 | 2 | x
COC(=O)[C@]12C[C@H](CC(=O)NCCc3ccccc3OC)C(=O)N(CCC3=CCCCC3)C1=C[C@H](C(C)(C)C)O[C@@H]2C | x | x | x | x | x | 0 | x
S=c1nc(-c2ccccc2Cl)[nH][nH]1 | 1 | -4 | 1 | 8.1* | 0 | 0 | 1
COC(=O)Cc1[nH]nc2c1C(c1c[nH]c3ccccc13)C(C#N)=C(N)O2 (stereo not given) | 11 | 20 | -4 | 12* | -1 | -1 | -1
CN(C)CCCNC(=O)c1ccc(-c2nc(-c3ccc(Cl)cc3)cs2)cc1 | -7 | -24 | 5 | 8.3* | 3 | 1 | -2
O=C(c1ccco1)N1CCN(C2c3ccccc3-c3ccccc32)CC1 | 14 | 9 | -2 | -1 | 1 | 0 | x
CCCN1CCCCC(NC(=O)OC(C)(C)C)C1=O (stereo not given) | x | x | x | x | x | 0 | x
COc1ccc(/C=N/N=C2/NC(=O)C(CC(=O)O)S2)cc1OCc1ccc(Cl)cc1Cl (stereo not given) | -13 | 7 | -1 | -4 | 4 | 2 | x
COc1cc(OC)c(/C=N/NC(=O)c2ccc(NC(C)=O)cc2)cc1Br | 2 | -6 | 1 | -3 | -1 | 1 | x
COc1cccc(OCC(O)CNC(=O)c2oc3ccc(C)cc3c2C)c1 (stereo not given) | -8 | -4 | 1 | 9.5* | 2 | 0 | -2
CCc1ccc(C(=O)COC(=O)CNC(=O)c2ccc(Br)o2)cc1 | 5 | 21 | -4 | 0 | 3 | 0 | x
CC(C)n1nnnc1C1c2ccccc2C(=O)N1Cc1ccco1 (stereo not given) | x | x | x | -2 | x | 0 | x
COc1ccccc1CC(=O)NCC1CCCO1 (stereo not given) | -5 | 14 | -3 | 8.4* | 1 | 0 | 0
CC(=O)c1nccs1 | -4 | 19 | -4 | 16* | 1 | x | -2
COC(=O)C1=C(C)N(Cc2ccccc2C(F)(F)F)C(=NCc2ccc(C(F)(F)F)cc2)NC1c1cccc(Cl)c1 (stereo not given) | x | x | x | x | x | -2 | x
CCCC(=O)NC1=C(Cl)C(=O)c2ccccc2C1=O | -27 | -27 | 6 | 9.2* | 7 | 1 | 1
O=[N+]([O-])c1ccc(N2CCN(S(=O)(=O)c3ccccc3[N+](=O)[O-])CC2)cc1NCc1cccnc1 | 7 | 5 | -1 | -3 | 1 | 2 | x
COc1ccc(N2CCN(C(c3nnnn3C3CCCC3)C(C)C)CC2)cc1 (stereo not given) | -12 | 10 | -2 | 8.9* | 4 | 0 | 0

Assay outcomes (PubChem)
